{"source": "PubChem BioAssay AID738", "about": "(SRMLSC, 2007)", "note": "Screen size: about 98,000 compounds; about 4,900 (5%) were called active. What follows is part of a selection rich in actives, with near analogues and random picks from the rest. Unmarked numbers belong to inactive results. No stated cut-off is given here; in the data, active means inhibition above about 30%; inactive means the rest."}
{"experiment": "growth inhibition of yeast control strain, primary screen, counter-screen for post-Golgi transport modulator project (AID 738)", "settings": "efflux-deficient yeast background strain, growth absorbance A615, 16 h; at 10 µM; active compounds read high"}
{"compound": "O=C(CCCN1C(=O)c2cccc3cccc(c23)C1=O)N1CCN(Cc2ccc3c(c2)OCO3)CC1", "inhibition": "13.6%"}
{"compound": "Cc1cc([N+](=O)[O-])c(N2CCC[C@@H]2C(=O)O)c([N+](=O)[O-])c1", "inhibition": "18.4%"}
{"compound": "O=C(NCCc1ccccn1)c1cc(C(=O)C2CCCCC2)c[nH]1", "inhibition": "-1.83%"}
{"compound": "O=C(c1ccc(Cl)cc1)c1ccc(OCC(O)CN2CCCCC2)cc1", "note": "(stereo not drawn)", "inhibition": "7.05%"}
{"compound": "CC(C)CC(=O)N1CCC(O)(CS(=O)(=O)Cc2ccccc2)CC1", "inhibition": "12.7%"}
{"compound": "CCn1c(SCC(=O)Nc2ccccc2F)nc2c(c1=O)SC(C)C2", "note": "(stereo not drawn)", "inhibition": "103% (active)"}
{"compound": "Clc1ccc(-c2cc(COc3ccccc3)no2)cc1Cl", "inhibition": "5.93%"}
{"compound": "CCOC(=O)CCP(=O)(O)C(O)(c1ccccc1)c1ccccc1", "inhibition": "2.13%"}
{"compound": "Cc1cccc(NC(=O)CN2C(=O)CNC2=O)c1", "inhibition": "9.16%"}
{"compound": "N#Cc1nc(Cc2ccccc2)oc1NCCc1ccccc1", "inhibition": "21.1%"}
{"compound": "O=C(C(NS(=O)(=O)c1cccc2nsnc12)c1ccccc1)N1CCN(c2ccccc2)CC1", "note": "(stereo not drawn)", "inhibition": "2.02%"}
{"compound": "Cc1ccc(-c2nnc(C)c(N3CC(C)OC(C)C3)n2)cc1", "note": "(stereo not drawn)", "inhibition": "20.1%"}
{"compound": "CCn1c(SCC(=O)Nc2cc(C)c(Cl)cc2OC)nnc1-c1ccco1", "inhibition": "26.5%"}
{"compound": "Cn1c2c(c(=O)n(C)c1=O)[C@@H]1c3c(ccc4ccccc34)OC[C@@H]1CO2", "inhibition": "3.76%"}
{"compound": "Cc1cc(Nc2ccccc2)nc(N)n1", "inhibition": "4.89%"}
{"compound": "COc1ccccc1-c1n[nH]c2c1[C@H](C)CC[C@H]2C(C)C", "inhibition": "38% (active)"}
{"compound": "O=C(c1cc(-c2ccc(O)cc2)on1)N1CCCc2ccccc21", "inhibition": "23.4%"}
{"compound": "Cc1cc(C)cc(NS(=O)(=O)c2ccc(Oc3ncc(C(F)(F)F)cc3Cl)cc2)c1", "inhibition": "33% (active)"}
{"compound": "CC(C)(C)c1cc2cccnc2n1Cc1ccccc1", "inhibition": "7.46%"}
{"compound": "N/C(=N\\OC(=O)c1cc(-c2ccccc2)nc2ccccc12)c1ccncc1", "inhibition": "13.9%"}
{"compound": "NC(=O)C1(N2CCCCC2)CCN(C2CC(=O)N(Cc3ccc(N4CCCC4=O)cc3)C2=O)CC1", "note": "(stereo not drawn)", "inhibition": "10.8%"}
{"compound": "CCn1c(O)c2ccc(C(=O)N=NC(=O)c3cccnc3)cc2c1O", "inhibition": "1.24%"}
{"compound": "COc1ccc(OCC(=O)N2CCN(C(=O)COc3ccccc3)CC2)cc1", "inhibition": "-2.43%"}
{"compound": "CCOC(=O)C1(S(=O)(=O)c2ccccc2)CCN(Cc2ccccc2)CC1", "inhibition": "4.95%"}
{"compound": "O=C(NC1CCCCC1)C1CCCN(S(=O)(=O)c2cccs2)C1", "note": "(stereo not drawn)", "inhibition": "-12.5%"}
{"compound": "C=CCn1c(Oc2ccc(C(=O)OC)cc2)nc2c1c(=O)n(C)c(=O)n2C", "inhibition": "11.7%"}
{"compound": "CCOC(=O)Cc1csc(NC(NC(=O)OCC)(C(F)(F)F)C(F)(F)F)n1", "inhibition": "-12.3%"}
{"compound": "CCOC(=O)Cc1csc(NC(=O)C(C)(C)C)n1", "inhibition": "50.5% (active)"}
{"compound": "FC(F)(F)c1cc(-c2ccco2)nc(N2CCOCC2)n1", "inhibition": "16.9%"}
{"compound": "COCCNC(=O)c1onc(CSc2cccc(C)c2)c1C(=O)O", "inhibition": "-8.59%"}
{"compound": "Cc1ccc(-c2nc3c(cnn3-c3ccccc3)c(=O)o2)cc1", "inhibition": "15.6%"}
{"compound": "C=CCOc1cccc(CNn2cn[nH]c2=S)c1", "inhibition": "5.3%"}
{"compound": "O=C(c1ccco1)N1CCN(C(=O)C2c3ccccc3Oc3ccccc32)CC1", "inhibition": "0.85%"}
{"compound": "Cc1ccc(-c2nn(C(C)(C)C)c3ncnc(N)c23)cc1", "inhibition": "52.1% (active)"}
{"compound": "CSc1ccc(S(=O)(=O)NC2CCCCC2)cc1", "inhibition": "10.7%"}
{"compound": "CCn1c(SCC(=O)Nc2ccc(OC)c(OC)c2)nnc1-c1c[nH]c2ccccc12", "inhibition": "7.39%"}
{"compound": "CCOC(=O)c1ccc(NC(=O)CSc2ncccn2)cc1", "inhibition": "31.1% (active)"}
{"compound": "CCNc1nc(N)nc(-c2cc(Cl)ccc2OC)n1", "inhibition": "-4.76%"}
{"compound": "Cc1ccc(C(=O)N2CCCCCC2)cc1Br", "inhibition": "16.6%"}
{"compound": "COc1ccc(C)cc1NC(=O)CCC(=O)Nc1nnc(C(F)(F)F)s1", "inhibition": "0.61%"}
{"compound": "CCOc1ccc(NC(=O)CCS(=O)(=O)c2cccc3nsnc23)cc1", "inhibition": "32.5% (active)"}
{"compound": "O=C(COc1ccc(Br)cc1F)NC1CCN(Cc2ccccc2)CC1", "inhibition": "37.7% (active)"}
{"compound": "Cc1oc(-c2ccccc2F)nc1CS(=O)(=O)CC(=O)NCCCN(C)C1CCCCC1", "inhibition": "13.5%"}
{"compound": "COC(=O)c1ccc(C(=O)OC)c(NC(=S)N2CCCCC2)c1", "inhibition": "5.49%"}
{"compound": "Cn1c(SCc2nc3ccccc3s2)nnc1-c1ccc2c(c1)OCO2", "inhibition": "33.8% (active)"}
{"compound": "O=C(Cc1ccc(-n2c(=O)[nH]c3ccccc3c2=O)cc1)N1CCN(c2cccc(Cl)c2)CC1", "inhibition": "37.3% (active)"}
{"compound": "CCOC(=O)c1nnn(-c2nonc2-n2cccc2)c1CN1CCOCC1", "inhibition": "-2.3%"}
{"compound": "O=C1CC(NNc2ccccc2)C(=O)N1c1cccc(Cl)c1", "note": "(stereo not drawn)", "inhibition": "-2.74%"}
{"compound": "COc1ccc2c(c1)CCc1c(C(=O)N3CCCC3)noc1-2", "inhibition": "-1.03%"}
{"compound": "CC(C)NC(=O)c1ccccc1S(=O)c1ccccc1C#N", "note": "(stereo not drawn)", "inhibition": "-5.45%"}
{"compound": "CC(C)(C)c1nc(NCC2CCCO2)c2nnn(Cc3ccccc3)c2n1", "note": "(stereo not drawn)", "inhibition": "12.5%"}
{"compound": "O=C(NCCc1ccccc1)c1ccc(NC2=NC3CS(=O)(=O)CC3S2)cc1", "note": "(stereo not drawn)", "inhibition": "-1.06%"}
{"compound": "Cc1cccc(N2CCN(C(=O)CN(C)S(=O)(=O)c3ccc4c(c3)CCC(=O)N4)CC2)c1C", "inhibition": "6.36%"}
{"compound": "Cc1cccc(C(=O)Nc2ccc(C(=O)/C=C/c3cccs3)cc2)c1", "inhibition": "3.4%"}
{"compound": "O=C(CSc1nc2ncccc2[nH]1)Nc1ccc2c(c1)OCCO2", "inhibition": "0.61%"}
{"compound": "CCOC(=O)c1c(CN2CCOCC2)n(-c2ccccc2)c2ccc(O)cc12", "inhibition": "45.2% (active)"}
{"compound": "NC(N)=N/N=C/c1ccc(OCc2ccc(Cl)cc2Cl)cc1", "inhibition": "67.2% (active)"}
{"compound": "CC(Sc1nc2ccccc2c(=O)n1Cc1ccco1)C(=O)c1ccccc1", "note": "(stereo not drawn)", "inhibition": "20.6%"}
{"compound": "CC(c1ccco1)N(C(=O)Nc1ccccc1)C1CCCCC1", "note": "(stereo not drawn)", "inhibition": "34.8% (active)"}
{"compound": "N#C/C(=C(/O)COc1cccc2ccccc12)c1nc2ccccc2[nH]1", "inhibition": "-2.22%"}
{"compound": "O=C1c2ccccc2C2=Nc3ccccc3SC(c3ccccc3F)C12", "note": "(stereo not drawn)", "inhibition": "95.4% (active)"}
{"compound": "COC(=O)c1cc(OC)c(OC)cc1NC(=O)CSc1ccc(C)cc1", "inhibition": "4.16%"}
{"compound": "Cc1cc(OC(=O)c2ccc(Cl)cc2)cc(=O)n1C", "inhibition": "-4.12%"}
{"compound": "Cc1nc(SCC(=O)Nc2cc(C)on2)c2c(C)c(C)sc2n1", "inhibition": "-1.7%"}
{"compound": "Cc1cccc(NC(=O)CSc2nnc(NC(=O)CN3CCOCC3)s2)c1", "inhibition": "-6.56%"}
{"compound": "CC1(C)CC(=O)C2=C(C1)N=C1SCCC(=O)N1C2c1ccc(C(F)(F)F)cc1", "note": "(stereo not drawn)", "inhibition": "10.4%"}
{"compound": "CN(C(=O)CSc1nnnn1-c1ccccc1)C1CCCCC1", "inhibition": "38% (active)"}
{"compound": "O=C(Cc1ccc(S(=O)(=O)N2CCCC2)s1)NC1CCCCCC1", "inhibition": "31.8% (active)"}
{"compound": "O=C(CN1C(=O)NC2(CCCC2)C1=O)Nc1ccc(F)c(F)c1F", "inhibition": "3.79%"}
{"compound": "CC1(C)CCCC2=C1CC1C(=O)N(c3ccccc3)C(=O)C1C2", "note": "(stereo not drawn)", "inhibition": "18.5%"}
{"compound": "COc1ccc2c3c(c(=O)oc2c1OCC(=O)C(C)(C)C)CCCC3", "inhibition": "7.23%"}
{"compound": "COc1ccc(CCNC(=O)COC(=O)c2ccc[nH]c2=O)cc1", "inhibition": "8.99%"}
{"compound": "CN1C2CCC1/C(=C\\c1ccccc1Cl)C(=O)/C2=C\\c1ccccc1Cl", "inhibition": "25.3%"}
{"compound": "Nc1ccc(C(=O)OCC(=O)NC2CCCc3ccccc32)cc1[N+](=O)[O-]", "note": "(stereo not drawn)", "inhibition": "16.1%"}
{"compound": "O=S(=O)(N/N=C\\c1cccn1-c1ccccc1)c1ccc2ccccc2c1", "inhibition": "16.6%"}
{"compound": "O=C(Cn1ccc([N+](=O)[O-])n1)NCc1cccs1", "inhibition": "18.9%"}
{"compound": "O=C(Oc1ccccc1)Oc1ccc2c(c1)oc(=O)c1ccccc12", "inhibition": "41% (active)"}
{"compound": "CC(C)c1ccc(N2CCN(C(=O)c3ccccc3NC(=O)/C=C(\\C(=O)O)c3ccccc3)CC2)cc1", "inhibition": "11.3%"}
{"compound": "O=C(Cn1cnc2c(cnn2-c2ccccc2)c1=O)NCc1ccccc1", "inhibition": "2.17%"}
{"compound": "O=C(CNC(=O)c1cc2c(s1)CCC2)Nc1ccccc1Br", "inhibition": "-4.14%"}
{"compound": "CC1Cc2ccccc2N1C(=O)c1cc2sccc2n1Cc1ccccc1", "note": "(stereo not drawn)", "inhibition": "15.2%"}
{"compound": "CC(C)NC(=O)c1ccc(Sc2ccccc2)c([N+](=O)[O-])c1", "inhibition": "-2.82%"}
{"compound": "CCCCSc1[nH]c(=O)c(C(=O)OCC)cc1C#N", "inhibition": "-5.6%"}
{"compound": "Cc1ccc(C(=O)NC2CCN(C(=O)N3CCOCC3)CC2)cc1", "inhibition": "7.51%"}
{"compound": "COc1ccc(COC(=O)c2n[nH]c3ccccc23)cc1F", "inhibition": "37.5% (active)"}
{"compound": "Cc1ccc(-c2noc(CSc3nnnn3-c3ccccc3)n2)cc1", "inhibition": "48.9% (active)"}
{"compound": "C=CCNc1nc(N)c(C(=C(C#N)C#N)c2ccccc2)s1", "inhibition": "5.44%"}
{"compound": "COc1ccc(C)cc1S(=O)(=O)NC1CCCCC1", "inhibition": "2.46%"}
{"compound": "CCOc1ccccc1C1C(C(=O)OC)=CN(C)C=C1C(=O)OC", "inhibition": "11.7%"}
{"compound": "Cc1nnc(NC(=O)Nc2ccc(Cl)c(Cl)c2)s1", "inhibition": "3.53%"}
{"compound": "CCOc1cc(C(=O)Nc2ncccn2)cc(OCC)c1OCC", "inhibition": "-2.73%"}
{"compound": "Cc1ccc(S(=O)(=O)N(CC(=O)N/N=C/c2ccc(F)cc2)c2cccc3cccnc23)cc1", "inhibition": "6.82%"}
{"compound": "CCn1c(SCC(=O)Nc2ccc3c(c2)OCCO3)nc2c(c1=O)SC(C)C2", "note": "(stereo not drawn)", "inhibition": "6.57%"}
{"compound": "O=c1onc(-c2cccs2)n1Cc1ccccc1", "inhibition": "2.85%"}
{"compound": "CCOC(=O)Nc1ccc(NC(=O)OCC)cc1", "inhibition": "3.65%"}
{"compound": "CN1CCN(C(=O)C2C3C=CC(C3)C2C(=O)O)CC1", "note": "(stereo not drawn)", "inhibition": "36.6% (active)"}
{"compound": "Cc1[nH]n(-c2cccc(Cl)c2)c(=O)c1/C=N/n1c(C)nc2ccccc2c1=O", "inhibition": "9.33%"}
{"compound": "CCC(=O)N(Cc1ccccc1)c1ccccn1", "inhibition": "1.04%"}
